PubChem BioAssay (EPA / NIEHS)
“And” between values parts separate entries of the source, which are not always exact repeats. Identical values can stand only once. More than one record can exist for a structure, and the calls need not agree. The source made the active and inactive calls. Rule for the calls: active = hit-call score of the fitted dose curve at least 0.9, where 1 is the maximum; inactive = score below 0.9.

Tests used:
[1] = read-out: Interleukin 17F (IL17F), IL17F (gene 112744); assay: BSK_BT_xIL17F: BioMAP Diversity Plus: BT Assay for Interleukin 17F (IL17F) Biomarker Activity (AID 2284243); details: primary human B cells with PBMC
Outline: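 Measures secreted IL-17F from a human B cell plus PBMC co-culture at 24 h post-dose by Luminex xMAP, with DMSO defining baseline activity.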

[2] = read-out: Actin alpha 1 (ACTA1), ACTA1 (gene 58); assay: BSK_MyoF_ACTA1: BioMAP Diversity Plus: MyoF Assay for Actin alpha 1 (ACTA1) Biomarker Activity (AID 2284244); details: primary human lung fibroblasts
Outline: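 alpha-SMA levels read by ELISA against DMSO baseline, 24 h post-dose, in primary human lung fibroblasts. Parallel cultures stained with 0.1% SRB after 10% TCA fixation (560 nm) to flag overt cytotoxicity.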

[3] = read-out: Interleukin 2 (IL2), IL2 (gene 3558); assay: BSK_BT_xIL2: BioMAP Diversity Plus: BT Assay for Interleukin 2 (IL2) Biomarker Activity (AID 2284245); details: primary human B cells with PBMC
Outline: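 Secreted IL-2 was read by Luminex xMAP from B cells co-cultured with PBMC (human primary) 24 h post-dosing; activity was analysed as gain of signal relative to DMSO vehicle.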

[4] = read-out: Basic fibroblast growth factor (bFGF), FGF2 (gene 2247); assay: BSK_MyoF_bFGF: BioMAP Diversity Plus: MyoF Assay for Basic fibroblast growth factor (bFGF) Biomarker Activity (AID 2284246); details: primary human lung fibroblasts
Outline: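 bFGF was measured by ELISA in primary human lung fibroblasts 24 h after chemical addition. Signal was analysed as positive-direction change relative to DMSO baseline.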

[5] = read-out: Collagen IV, COL4A1 (gene 1282); assay: BSK_MyoF_CollagenIV: BioMAP Diversity Plus: MyoF Assay for Collagen IV Biomarker Activity (AID 2284247); details: primary human lung fibroblasts
Outline: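 Collagen IV quantified by ELISA in human lung fibroblast cultures 24 h after chemical treatment, with DMSO as baseline. Parallel SRB staining (0.1% SRB after TCA fixation, 560 nm) flags overt cytotoxicity.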

[6] = read-out: Plasminogen activator inhibitor-1 (PAI1), SERPINE1 (gene 5054); assay: BSK_MyoF_PAI1: BioMAP Diversity Plus: MyoF Assay for Plasminogen activator inhibitor-1 (PAI1) Biomarker Activity (AID 2284256); details: primary human lung fibroblasts
Outline: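 Activity reflects increased PAI-1, determined by ELISA and compared with DMSO, in human lung fibroblasts treated for 24 h.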

[7] = read-out: Interleukin-8 (IL8), CXCL8 (gene 3576); assay: BSK_MyoF_IL8: BioMAP Diversity Plus: MyoF Assay for Interleukin-8 (IL8) Biomarker Activity (AID 2284261); details: primary human lung fibroblasts
Outline: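 In this multiplexed primary-cell system, fibroblasts from human lung are treated with chemicals, and IL-8 is detected by ELISA at 24 h, with DMSO serving as the negative reference.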

[8] = read-out: Monokine induced gamma interferon (MIG), CXCL9 (gene 4283); assay: BSK_KF3CT_MIG: BioMAP Diversity Plus: KF3CT Assay for Monokine induced gamma interferon (MIG) Biomarker Activity (AID 2284248); details: primary human keratinocytes with fibroblasts
Outline: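 The assay uses a co-culture of human keratinocytes and foreskin fibroblasts. Measurement occurs 24 hours after dosing, with MIG detected by ELISA and the DMSO control as baseline.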

[9] = read-out: Vascular cell adhesion molecule 1 (VCAM1), VCAM1 (gene 7412); assay: BSK_BF4T_VCAM1: BioMAP Diversity Plus: BF4T Assay for Vascular cell adhesion molecule 1 (VCAM1) Biomarker Activity (AID 2284249); details: primary human bronchial epithelial cells with fibroblasts
Outline: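 Cell-surface VCAM-1 quantified by ELISA after 24 h chemical exposure of human bronchial epithelial/dermal fibroblast co-cultures, with SRB staining in parallel wells for cytotoxicity; DMSO baseline, positive-direction fitting.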

[10] = read-out: Collagen I, COL1A1 (gene 1277); assay: BSK_hDFCGF_CollagenI: BioMAP Diversity Plus: hDFCGF Assay for Collagen I Biomarker Activity (AID 2284250); details: primary human foreskin fibroblasts
Outline: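 Collagen I quantified by ELISA 24 h after chemical dosing of human dermal fibroblast primary cells, with parallel SRB staining (0.1%, TCA-fixed, 560 nm) for overt cytotoxicity.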

[11] = read-out: Interferon-inducible T-cell alpha chemoattractant (ITAC), CXCL11 (gene 6373); assay: BSK_hDFCGF_ITAC: BioMAP Diversity Plus: hDFCGF Assay for Interferon-inducible T-cell alpha chemoattractant (ITAC) Biomarker Activity (AID 2284251); details: primary human foreskin fibroblasts
Outline: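 I-TAC levels were read by ELISA on human dermal foreskin fibroblast primary cultures 24 h after dosing, analysed against DMSO in the positive direction. Cytotoxicity was assessed alongside by sulforhodamine B total-protein staining.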

[12] = read-out: Plasminogen activator inhibitor-1 (PAI1), SERPINE1 (gene 5054); assay: BSK_KF3CT_PAI1: BioMAP Diversity Plus: KF3CT Assay for Plasminogen activator inhibitor-1 (PAI1) Biomarker Activity (AID 2284252); details: primary human keratinocytes with fibroblasts
Outline: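 PAI-1 levels quantified by ELISA after 24 h compound exposure of primary human skin keratinocytes co-cultured with fibroblasts. Activity is the gain relative to DMSO; cytotoxicity tracked in parallel cultures via SRB staining.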

[13] = read-out: Monocyte Chemoattractant Protein-1 (MCP1), CCL2 (gene 6347); assay: BSK_IMphg_MCP1: BioMAP Diversity Plus: IMphg Assay for Monocyte Chemoattractant Protein-1 (MCP1) Biomarker Activity (AID 2284253); details: primary human endothelial cells with macrophages
Outline: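 ELISA readout of MCP-1 at 24 hours in IMphg co-cultures of venular endothelial cells and macrophages, normalised to DMSO; parallel cultures stained with sulforhodamine B for overt cytotoxicity.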

[14] = read-out: Interleukin-8 (IL8), CXCL8 (gene 3576); assay: BSK_KF3CT_IL8: BioMAP Diversity Plus: KF3CT Assay for Interleukin-8 (IL8) Biomarker Activity (AID 2284254); details: primary human keratinocytes with fibroblasts
Outline: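 ELISA detection of IL-8 from a human skin co-culture, keratinocytes with foreskin fibroblasts, at 24 h following chemical exposure, with gain of signal scored against DMSO controls.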

[15] = read-out: Macrophage Inflammatory Protein-1 Alpha (MIP1a), CCL3 (gene 6348); assay: BSK_IMphg_MIP1a: BioMAP Diversity Plus: IMphg Assay for Macrophage Inflammatory Protein-1 Alpha (MIP1a) Biomarker Activity (AID 2284255); details: primary human endothelial cells with macrophages
Outline: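 MIP-1a protein levels were quantified by ELISA after 24 h treatment of human endothelial cell–macrophage co-cultures, compared with DMSO. Parallel cultures were fixed with TCA and stained with 0.1% SRB to gauge overt cytotoxicity.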

[16] = read-out: CD69, CD69 (gene 969); assay: BSK_IMphg_CD69: BioMAP Diversity Plus: IMphg Assay for CD69 Biomarker Activity (AID 2284257); details: primary human endothelial cells with macrophages
Outline: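 Readout is ELISA for CD69 in primary human venular endothelial cell/macrophage co-culture, taken at 24 h post-dosing. SRB staining of parallel cultures gauged overt cytotoxicity; signal increase versus DMSO defined activity.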

[17] = read-out: Eotaxin 3, CCL26 (gene 10344); assay: BSK_BF4T_Eotaxin3: BioMAP Diversity Plus: BF4T Assay for Eotaxin 3 Biomarker Activity (AID 2284258); details: primary human bronchial epithelial cells with fibroblasts
Outline: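 ELISA measurement of Eotaxin-3 after 24 h chemical exposure in a bronchial epithelial/dermal fibroblast co-culture, with DMSO as baseline. Parallel SRB staining (0.1% SRB after 10% TCA fixation, 560 nm) flagged overt cytotoxicity.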

[18] = read-out: Monocyte Chemoattractant Protein-1 (MCP1), CCL2 (gene 6347); assay: BSK_BF4T_MCP1: BioMAP Diversity Plus: BF4T Assay for Monocyte Chemoattractant Protein-1 (MCP1) Biomarker Activity (AID 2284259); details: primary human bronchial epithelial cells with fibroblasts
Outline: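 MCP-1 ELISA readout taken 24 h after dosing in the BF4T system (bronchial epithelial cells plus dermal fibroblasts). Parallel SRB total-protein staining flagged cytotoxicity; DMSO served as baseline, positive fitting direction.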

[19] = read-out: Intercellular Adhesion Molecule 1 (ICAM1), ICAM1 (gene 3383); assay: BSK_BF4T_ICAM1: BioMAP Diversity Plus: BF4T Assay for Intercellular Adhesion Molecule 1 (ICAM1) Biomarker Activity (AID 2284260); details: primary human bronchial epithelial cells with fibroblasts
Outline: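 ICAM-1 levels measured by ELISA after 24 h chemical treatment of bronchial epithelial cell/dermal fibroblast co-cultures, read against DMSO baseline. Overt cytotoxicity checked in parallel cultures by sulforhodamine B staining.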

[20] = read-out: CD90, THY1 (gene 7070); assay: BSK_BF4T_CD90: BioMAP Diversity Plus: BF4T Assay for CD90 Biomarker Activity (AID 2284262); details: primary human bronchial epithelial cells with fibroblasts
Outline: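 CD90 levels by ELISA after 24 h treatment of human bronchial epithelial cell/dermal fibroblast cultures, analysed versus DMSO. Overt cytotoxicity checked in parallel cultures by sulforhodamine B staining.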

Measured: AC50

Sc1ccccc1
inactive: [1] | [2] | [3] | [4] | [5] | [6] | [7]

O=S(=O)(O)C(F)(F)C(F)(F)C(F)(F)C(F)(F)F
inactive: all assays above

NS(=O)(=O)C(F)(F)C(F)(F)C(F)(F)C(F)(F)C(F)(F)C(F)(F)C(F)(F)C(F)(F)F
active: [1] 35.5 µM and 45.9 µM | [2] 10.9 µM and 12 µM | [4] 45.6 µM and 45.4 µM | [5] 7.27 µM and 7.31 µM | [8] 27.9 µM and 51.6 µM | [9] 24.8 µM and 23.3 µM | [11] 8.34 µM and 8.29 µM | [12] 40.7 µM and 21.7 µM | [13] 45.2 µM and 50.4 µM | [14] 37.2 µM and 22.3 µM | [15] 54.8 µM and 43.3 µM | [6] 46.3 µM and 55.1 µM | [16] 10 µM | [17] 20.4 µM and 12.6 µM | [18] 47.9 µM and 42 µM | [19] 47.2 µM and 36 µM | [7] 53 µM and 50.7 µM | [20] 30 µM and 21.8 µM
inactive: [3] | [10] | [16]

COc1ccc(O)c(C(C)(C)C)c1
inactive: [8] | [10] | [11] | [12] | [14]

O=C(O)C(F)(F)C(F)(F)C(F)(F)C(F)(F)C(F)(F)F
inactive: all assays above

O=C(O)C(F)(F)C(F)(F)C(F)(F)C(F)(F)C(F)(F)C(F)(F)C(F)(F)C(F)(F)F
active: [2] 30 µM and 40.3 µM | [5] 18.9 µM and 13.9 µM | [9] 12.9 µM and 11 µM | [11] 47.9 µM and 47.8 µM | [12] 48.2 µM and 41.7 µM | [16] 49.9 µM and 48.7 µM | [17] 17 µM and 15.5 µM | [18] 21.7 µM and 34.2 µM | [19] 22.2 µM and 38.1 µM
inactive: all other assays above

O=S(=O)(O)C(F)(F)C(F)(F)C(F)(F)C(F)(F)C(F)(F)C(F)(F)F
inactive: all assays above

O=C(O)C(F)(F)C(F)(F)C(F)(F)C(F)(F)C(F)(F)C(F)(F)C(F)(F)C(F)(F)C(F)(F)F
active: [2] 45.3 µM and 23.6 µM | [4] 56.9 µM and 55.4 µM | [5] 7.07 µM and 7.44 µM | [8] 50.1 µM and 45.2 µM | [9] 11.8 µM and 14.2 µM | [11] 19 µM and 22 µM | [12] 41.7 µM and 33.4 µM | [13] 46.9 µM and 53.7 µM | [14] 44.9 µM | [15] 47 µM and 33.7 µM | [6] 46.7 µM and 54.8 µM | [16] 45.3 µM and 42 µM | [17] 9.59 µM and 12.1 µM | [18] 9.32 µM and 8.22 µM | [19] 11.6 µM and 14.5 µM | [7] 54.6 µM | [20] 19 µM and 19.4 µM
inactive: [1] | [3] | [10] | [14] | [7]

Oc1c(Cl)c(Cl)c(Cl)c(Cl)c1Cl
inactive: [1] | [3]
active: [2] 10.3 µM | [4] 33.5 µM | [5] 30.6 µM | [6] 7.45 µM | [7] 0.595 µM
